{"source": "PubChem BioAssay AID1851", "about": "(National Center for Advancing Translational Sciences (NCATS), 2009)", "note": "Among all 16,000 compounds or so, about 5,100 (32%) were called active. Inconclusive results (about 25%) are left out. The list shows a part of the results. Values without a mark were called inactive. The call rests on the fitted dose curve; in most records, active means well fitted curve in the direction sought with a large enough effect; inconclusive means small, poorly fitted or top-dose-only effect, or effect the other way; inactive means no such curve, though single readings can be large or run the other way. On the % scale 0 is the no-effect control and ±100 the full control effect."}
{"target": "Cytochrome P450 3A4 (Homo sapiens) (UniProt P08684)", "sequence (P08684 whole entry, looked up)": "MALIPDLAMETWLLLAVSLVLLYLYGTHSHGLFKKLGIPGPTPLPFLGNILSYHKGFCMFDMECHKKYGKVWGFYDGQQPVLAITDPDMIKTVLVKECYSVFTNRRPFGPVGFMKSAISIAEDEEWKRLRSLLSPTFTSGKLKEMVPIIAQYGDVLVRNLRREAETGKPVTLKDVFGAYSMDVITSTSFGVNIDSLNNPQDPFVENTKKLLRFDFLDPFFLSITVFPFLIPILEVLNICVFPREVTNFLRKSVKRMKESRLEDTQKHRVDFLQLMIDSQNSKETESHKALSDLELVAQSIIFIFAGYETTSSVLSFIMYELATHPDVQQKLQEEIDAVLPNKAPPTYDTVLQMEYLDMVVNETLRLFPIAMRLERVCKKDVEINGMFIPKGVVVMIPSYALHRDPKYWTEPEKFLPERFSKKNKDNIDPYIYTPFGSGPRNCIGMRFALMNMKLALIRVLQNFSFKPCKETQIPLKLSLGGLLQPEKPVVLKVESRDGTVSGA", "test": "Cytochrome panel assay with activity outcomes", "conditions": "recombinant CYP, pro-luciferin dealkylation, luminescence, p450-cyp3a4; series mostly up to 57.1 µM"}
{"smiles": "CC(=O)N(C)c1nnc(-c2cnccn2)s1", "AC50": "inactive"}
{"smiles": "CNc1cc(CSC)nc(SCc2ccc(Cl)c(Cl)c2)n1", "AC50": "5.01 µM (active)"}
{"smiles": "Cn1cccc1C(=O)N1CCC2(CC1)CN(C(=O)Nc1ccccc1)C2", "AC50": "inactive"}
{"smiles": "CCOC(=O)/C(C#N)=C1/C=CN(C)C=N1", "AC50": "inactive"}
{"smiles": "C=CC[C@@H](C(=O)O)c1ccccc1", "activity, negative = inhibition": "-1.41% [at 11.4 µM]"}
{"smiles": "CCCCCNCc1cccc(Br)c1", "AC50": "inactive"}
{"smiles": "c1ccc([C@@H]2CN3CCSC3=N2)cc1", "AC50": "inactive"}
{"smiles": "O=c1c2ccccc2nnn1CSc1nnc(COc2ccc(Cl)cc2)n1Cc1ccco1", "AC50": "12.6 µM (active)"}
{"smiles": "CN(C)C(=O)c1ccc(-c2cc(NCc3cccnc3)ncn2)cc1", "AC50": "15.8 µM (active)"}
{"smiles": "CCc1ccc(N(C(=O)c2csnn2)C(C(=O)NC(C)(C)C)c2ccncc2)cc1", "note": "(stereo unspecified)", "AC50": "3.98 µM (active)"}
{"smiles": "CCOC(=O)N/N=C\\c1ccc([N+](=O)[O-])o1", "activity, negative = inhibition": "-11.7% [at 2.29 µM]"}
{"smiles": "CC1(C)O[C@H]2[C@@H](c3[nH]nc4c(=O)[nH]c(=O)[nH]c34)OC[C@H]2O1", "activity, negative = inhibition": "-0.0029% [at 11.4 µM]"}
{"smiles": "Cc1cc2c(nc1C)CCCN2CC(O)CN1CCCc2nc(C)c(C)cc21", "activity, negative = inhibition": "-8.33% [at 11.4 µM]"}
{"smiles": "C[C@@H]1C[C@H](OC(=O)[C@@H](O)c2ccccc2)CC(C)(C)N1C", "AC50": "inactive"}
{"smiles": "CC(C)[C@H](N)c1nnc(SC/C=C/c2ccccc2)o1", "AC50": "1.26 µM (active)"}
{"smiles": "O=C(O)c1cscc1Cc1cccs1", "activity, negative = inhibition": "17.7% [at 11.4 µM]"}
{"smiles": "N#C/C(=C\\c1c[nH]c2ccccc12)C(=O)c1ccc(O)c(O)c1", "AC50": "7.94 µM (active)"}
{"smiles": "CCCCOc1ccc(CN2CCC(O)CC2)cc1", "AC50": "inactive"}
{"smiles": "Cc1ccc(C(=O)NC(=S)Nc2ccc3c(c2)OCCO3)c(C)c1", "AC50": "28.2 µM (active)"}
{"smiles": "CCCC(C(=O)Nc1nccs1)c1ccccc1", "note": "(stereo unspecified)", "AC50": "12.6 µM (active)"}
{"smiles": "CCCCNC(=S)NNC(=O)c1sccc1C", "activity, negative = inhibition": "1.58% [at 2.29 µM]"}
{"smiles": "CN1CCN(c2ncc3nc(-c4cccc(C#N)c4)c(=O)n(Cc4ccc(F)cc4)c3n2)CC1", "AC50": "20 µM (active)"}
{"smiles": "O=c1nc2ccccc2c2n1C[C@H](CN1CCN(c3ccccc3)CC1)N2", "AC50": "inactive"}
{"smiles": "Cc1ccc(-c2ccc(/C=N/NC(=S)Nc3ccccc3)o2)cc1[N+](=O)[O-]", "AC50": "7.08 µM (active)"}
{"smiles": "O=C(c1ccncc1)N1CCC2(CC1)CCN(c1ccccn1)CC2", "AC50": "inactive"}
{"smiles": "Cn1c(SCC(=O)NC2CC2)nnc1-c1cccc(NC(=O)c2ccccc2F)c1", "AC50": "12.6 µM (active)"}
{"smiles": "CCCNC(=O)OC[C@@H]1O[C@H](CCO/N=C(\\C)CCN2CCc3nc(CC)c(CC)cc3C2)C=C[C@@H]1Oc1ccc(OC)cc1", "AC50": "3.98 µM (active)"}
{"smiles": "COc1ccc(/C=N/n2c(-c3cccs3)n[nH]c2=S)cc1", "AC50": "8.91 µM (active)"}
{"smiles": "Cc1cccc(-n2nc([N+](=O)[O-])c(=NCc3cccnc3)n2O)c1", "AC50": "15.8 µM (active)"}
{"smiles": "c1ccc(CCN2CCN=C2Cc2ccccc2)cc1", "activity, negative = inhibition": "7.9% [at 11.4 µM]"}
{"smiles": "O=C(Nc1cccnc1)c1ccc2snnc2c1", "AC50": "11.2 µM (active)"}
{"smiles": "COc1ccc(-c2nc3cnc(N4CCN(C)CC4)nc3n(C3CC3)c2=O)cc1", "AC50": "inactive"}
{"smiles": "COc1ccc(NC(=O)N2CC[C@@]3(CCCN(C(=O)c4cc(C(F)(F)F)cc(C(F)(F)F)c4)C3)C2)cc1", "AC50": "20 µM (active)"}
{"smiles": "NS(=O)(=O)c1ccc(N=Nc2ccc(O)c(C(=O)O)c2)cc1", "activity, negative = inhibition": "-11.8% [at 11.4 µM]"}
{"smiles": "O=C(c1cnccn1)N1CCC2(CC1)CN(c1ccccc1)C2", "AC50": "inactive"}
{"smiles": "O=C(CCc1ccccc1)NCc1cccnc1", "AC50": "5.01 µM (active)"}
{"smiles": "CC(C)CC(=O)N1CCN(Cc2cccc(F)c2)CC1", "AC50": "inactive"}
{"smiles": "CN(C)c1ncc2nc(-c3ccc(F)cc3)c(=O)n(CCC#N)c2n1", "AC50": "inactive"}
{"smiles": "N=C1/C(=C\\c2ccc(SCc3ccco3)o2)C(=O)N=C2SC=NN12", "AC50": "3.98 µM (active)"}
{"smiles": "CS(=O)(=O)N1N=C(c2ccc(Br)cc2)CC1c1ccc2c(c1)OCO2", "note": "(stereo unspecified)", "AC50": "1.78 µM (active)"}
{"smiles": "COc1ccccc1-c1ccc2ncnc(N3CCOCC3)c2c1", "AC50": "6.31 µM (active)"}
{"smiles": "COc1cccc(-c2cc(C(F)(F)F)nc(N3CCN(c4ccccc4)CC3)n2)c1", "AC50": "inactive"}
{"smiles": "COc1ccc(Nc2ncc(C(=O)N3CCN(c4ccc(F)cc4)CC3)c3ccccc23)cc1", "activity, negative = inhibition": "-5.25% [at 2.29 µM]"}
{"smiles": "COC(=O)c1ccc(NC(=O)C2CCCCC2C(=O)O)cc1", "note": "(stereo unspecified)", "AC50": "inactive"}
{"smiles": "c1ccc(-n2ncc3c2ncn2cnnc32)cc1", "AC50": "inactive"}
{"smiles": "O=C1O[C@@H]([C@H](O)[C@H](O)[C@H](O)CO)[C@@H](O)[C@@H]1O", "activity, negative = inhibition": "-1% [at 11.4 µM]"}
{"smiles": "CSc1ccc(C#N)cc1NC(=O)c1cccc(Cl)c1", "AC50": "25.1 µM (active)"}
{"smiles": "CCOc1ccc(NC(=O)c2ccc(Br)o2)c([N+](=O)[O-])c1", "activity, negative = inhibition": "0.495% [at 2.29 µM]"}
{"smiles": "COCCNC(=O)C1CCN(S(=O)(=O)N2CCC3(CC2)OCCO3)CC1", "AC50": "inactive"}
{"smiles": "O=C(c1cnccn1)N1CCC[C@@]2(CCN(Cc3nccs3)C2)C1", "AC50": "15.8 µM (active)"}
{"smiles": "COc1cccc(-c2nc(NCc3ccccc3)c3ccccc3n2)c1", "AC50": "12.6 µM (active)"}
{"smiles": "C=CCSc1nc2ccccc2n1C(=O)/C=C/c1cc(OC)c(OC)c(OC)c1", "AC50": "7.94 µM (active)"}
{"smiles": "CS(=O)(=O)N1CCC[C@@]2(CCN(c3ncccn3)C2)C1", "AC50": "inactive"}
{"smiles": "Cc1ccccc1-n1cnc2cc(NCc3cccs3)ccc21", "AC50": "5.01 µM (active)"}
{"smiles": "COCCNC(=O)c1onc(CSc2cccc(Cl)c2)c1C(=O)O", "AC50": "inactive"}
{"smiles": "CCOC(=O)c1ccc(-c2ccc(CO)o2)cc1", "activity, negative = inhibition": "1.82% [at 2.29 µM]"}
{"smiles": "Cc1cc(C)c(Cn2cnc(-c3ccc([N+](=O)[O-])cc3)c2)c(C)c1", "AC50": "7.94 µM (active)"}
{"smiles": "Cc1noc(NS(=O)(=O)c2ccc(N)cc2)c1C", "AC50": "inactive"}
{"smiles": "CC(C)=CCC/C(C)=C/CO/N=C1/C[C@@H](O)[C@@H](O)[C@@H]2[C@@H]3C(=O)N(C(C)(C)C)C(=O)[C@H]3CC[C@H]12", "activity, negative = inhibition": "-7.78% [at 11.4 µM]"}
{"smiles": "Cc1ccc(NC(=O)/C(=C\\c2ccc([N+](=O)[O-])cc2)NC(=O)c2ccccc2)cc1", "AC50": "1.12 µM (active)"}
{"smiles": "CC(C)Cn1c(=O)n(C)c(=O)c2[nH]cnc21", "AC50": "3.98 µM (active)"}
{"smiles": "Cc1cc(CC(=O)O)n(C)c1C(=O)c1ccc(Cl)cc1", "AC50": "inactive"}
{"smiles": "Nc1nc(-c2ccccc2)c(-c2ccccc2)s1", "activity, negative = inhibition": "-8.94% [at 2.29 µM]"}
{"smiles": "CC(=O)n1nc(-c2ccco2)nc1N", "AC50": "inactive"}
{"smiles": "CC[C@@H](Nc1ncnc2nc[nH]c12)C(=O)O", "activity, negative = inhibition": "-5.2% [at 11.4 µM]"}
{"smiles": "CCn1c(SC)nnc1C1CCN(S(=O)(=O)c2ccc(OC)cc2)CC1", "AC50": "inactive"}
{"smiles": "CN(Cc1ccco1)c1ccnc(-c2ccoc2)n1", "AC50": "inactive"}
{"smiles": "O=C(O)CCCc1ccc2ccc3ccccc3c2c1", "activity, negative = inhibition": "-10% [at 11.4 µM]"}
{"smiles": "CCOC(=O)CSc1nc(-c2ccccc2)nc2ccccc12", "AC50": "inactive"}
{"smiles": "COc1cccc(Cn2c(=O)c(-c3ccccc3)nc3cnc(N(C)C)nc32)c1", "AC50": "6.31 µM (active)"}
{"smiles": "CCCc1cc2c(n1Cc1ccc(OC)cc1)C(C)C1CN(C(=O)c3ccccc3)C(C)(C(=O)OC)C21", "note": "(stereo unspecified)", "AC50": "3.16 µM (active)"}
{"smiles": "CCOC(=O)Cc1csc(NC(=O)c2c(-c3c(Cl)cccc3Cl)noc2C)n1", "activity, negative = inhibition": "-21.4% [at 2.29 µM]"}
{"smiles": "COc1ccccc1-c1nnc(SCc2nc3ccccc3s2)n1C", "AC50": "17.8 µM (active)"}
{"smiles": "CSC(N)=NCCC[C@@H](N)C(=O)O", "AC50": "inactive"}
{"smiles": "C=CCOC(=O)C1=C(C)NC(SCC(=O)OCC)=C(C#N)C1c1ccc(C)cc1", "note": "(stereo unspecified)", "AC50": "2.24 µM (active)"}
{"smiles": "OC[C@@H](O)COc1cccc2ccccc12", "AC50": "inactive"}
{"smiles": "O=C(O)/C=C1\\NC(=O)c2ccccc21", "AC50": "inactive"}
{"smiles": "COc1ccc(CCN(C)CCC(=O)Nc2c(C)cc(C)cc2C)cc1OC", "AC50": "7.94 µM (active)"}
{"smiles": "CC1(C)C(=O)C(c2ccccc2)=C2CN3C(=O)N(CCc4ccccc4)C(=O)C3(Cc3ccc(F)cc3)C=C21", "note": "(stereo unspecified)", "AC50": "3.16 µM (active)"}
{"smiles": "Cc1cc(N2CCOCC2)ccc1/C=C1\\SC(=O)N(C(C)C)C1=O", "AC50": "inactive"}
{"smiles": "COc1ccc(-c2cc(=O)c3c(O)cc(O)cc3o2)cc1", "AC50": "2.51 µM (active)"}
{"smiles": "Cc1cccc(NC(=S)N2CCC(N(C)CC3CCCO3)CC2)c1C", "note": "(stereo unspecified)", "AC50": "inactive"}
{"smiles": "Cc1ccc(NC(=O)Nc2nc(-c3ccc(C)s3)cs2)cc1", "activity, negative = inhibition": "-0.444% [at 2.29 µM]"}
{"smiles": "O=S(=O)(c1ccccc1)N1CCC[C@@]2(CCN(Cc3nccs3)C2)C1", "AC50": "3.16 µM (active)"}
{"smiles": "CC1(C)OC(C(N)=O)C(C(N)=O)O1", "note": "(stereo unspecified)", "AC50": "inactive"}
{"smiles": "CC(C)(C)OC(=O)NCCc1nnc(SCC(=O)Nc2cccc(Cl)c2)o1", "AC50": "11.2 µM (active)"}
{"smiles": "Cc1cnc(CNc2ccnc(-c3cccnc3)n2)cn1", "AC50": "5.01 µM (active)"}
{"smiles": "CC1CCN(C(NC(=O)c2ccco2)C(=O)c2ccccc2)CC1", "note": "(stereo unspecified)", "AC50": "inactive"}
{"smiles": "Cc1cc(F)ccc1S(=O)(=O)Nc1ccccc1C(=O)Nc1ccccc1N1CCOCC1", "AC50": "0.891 µM (active)"}
{"smiles": "O=C(c1ccc(S(=O)(=O)N2CCCCCC2)cc1)N1CCC(CN2C(=O)c3cccc4cccc(c34)C2=O)CC1", "AC50": "inactive"}
{"smiles": "CN(C)c1ccc(-c2ccc3ncnc(N(C)C)c3c2)cc1", "AC50": "6.31 µM (active)"}
{"smiles": "Cc1cc(C)n2nc(SCC(=O)N/N=C/c3ccccc3F)nc2n1", "AC50": "inactive"}
{"smiles": "NC(=O)c1cccc(N)c1", "AC50": "inactive"}
{"smiles": "O=C(O)[C@@H]1[C@@H](C(=O)NCc2ccccn2)[C@@H]2C=C[C@@H]1O2", "activity, negative = inhibition": "-5.18% [at 11.4 µM]"}
{"smiles": "CCN(c1ccccc1)S(=O)(=O)c1ccc(NC(=S)NC(=O)c2ccc(Br)o2)cc1", "AC50": "inactive"}
{"smiles": "COc1ccccc1CNc1ncnc2ccc(-c3ccccc3C#N)cc12", "AC50": "3.98 µM (active)"}
